Results from PubChem BioAssay (Tox21).
Inconclusive results are not listed. Where a call stands in place of a potency, no number is given. Unmarked numbers belong to inactive results. Activity calls are given as the source filed them. Calls come from the whole dose curve; as a rule, active = well fitted cell-killing curve with a large enough effect in the repeat runs; inconclusive = weak or mixed curves; inactive = flat fitted curve, though single readings scatter.

Test: qHTS RealTime-Glo MT Cell Viability Assay in HepG2 cells - 16 hour (AID 1224885); note: nearly all actives have a fitted effect of over 50% in size
Conditions: RealTime-Glo luminescence; series mostly up to 76.8 µM
From the text: U.S. Tox21 Program National Center for Advancing Translational Sciences [NCATS] NIH Chemical Genomics Center [NCGC] U.S. Environmental Protection Agency [EPA] National Institutes of Environmental Health Sciences [NIEHS] National Toxicology Program [NTP] U.S. Food and Drug Administration [FDA] Tox21 Assay Overview: Measure of cell viability is critical in the cell-base assay. Analysis of cell viability is necessary for the characterization of cell responses to cytotoxic drugs and environmental stress. A RealTime-Glo MT Cell Viability Assay to monitor cell viability in real time of continues cell culture during 40 hours of compound treatment was used to screen Tox21 10K library compounds in HepG2 cells. The RealTime-Glo MT Cell Viability Assay is a nonlytic, homogeneous, bioluminescent method to measure cell viability in real time using a simple, plate-based method. The assay involves adding NanoLuc luciferase and a cell-permeant prosubstrate to cells in culture. Viable cells reduce the proprietary prosubstrate to generate a substrate for NanoLuc luciferase. This substrate diffuses from cells into the surrounding culture medium, where it is rapidly used by the NanoLuc Enzyme to produce a luminescent signal. The signal correlates with the number of viable cells, making the assay well suited for cytotoxicity studies.
Tox21 Assay Protocol Summary: The mixture of HepG2 cell suspension and reagents were dispensed at 600cells/6 ul/well in 1536-well tissue culture treated black solid bottom plates using a Multidrop dispenser. After the assay plates were incubated at a 37 C/5% CO2 incubator for 5 hours, 23 nL of compounds dissolved in DMSO, positive and negative controls was transferred to the assay plate by a pintool work station. The plates were incubated at 37 C for 40 hours. The luminescence intensity were measured at 0h, 8h, 16h, 24h, 32h and 40h time points using ViewLux plate reader during compound treatment.
Potency is the fitted concentration of half-maximal effect.

| Structure (SMILES) | Potency | activity change, negative = cytotoxic |
| --- | --- | --- |
| O=C(O)CCCCCCCCCCCBr | inactive |  |
| C=C(C)CCCC(C)CCO (stereo not given) | inactive |  |
| C[C@@]12CCC[C@H]1[C@@H]1CC[C@H]3C[C@@H](O)CC[C@]3(C)[C@H]1CC2 | inactive |  |
| CCCCCCCCCCC(=O)O | inactive |  |
| O=C(CCc1ccc(O)cc1)c1c(O)cc(O)cc1O | inactive |  |
| CCOC(C)=O | inactive |  |
| CCCCCCCCCI | inactive |  |
| C[C@@H]1CN(CCCn2c3ccccc3c3ccccc32)C[C@H](C)N1 | 23.9 µM (active) |  |
| O=c1[nH]ncc2ccccc12 | inactive |  |
| Cc1ccc2c(Br)cc(Br)c(O)c2n1 | inactive |  |
| CC1(C)[C@H](C(=O)O)N2C(=O)C[C@H]2S1(=O)=O | inactive |  |
| O=Cc1c2ccccc2c(Cl)c2ccccc12 | inactive |  |
| CCOC(=O)[C@H](CCc1ccccc1)N[C@@H](C)C(=O)N(CC(=O)O)C1Cc2ccccc2C1 | inactive |  |
| C1COC1 | inactive |  |
| OC[C@H]1O[C@@H](n2cnc3c(=S)nc[nH]c32)[C@H](O)[C@@H]1O | inactive |  |
| CC(=O)OCC(=O)NCCCOc1cccc(CN2CCCCC2)c1 | inactive |  |
| COC(=O)CS | inactive |  |
| O=C(Cn1ccnc1[N+](=O)[O-])NCCO | inactive |  |
| CC1CC(C)C(=O)C1=O (stereo not given) | inactive |  |
| COc1ccccc1N1CCN(CCCCNC(=O)c2ccc(-c3ccc(C(C)=O)cc3)cc2)CC1 | inactive |  |

| Structure (SMILES) | Potency | activity change, negative = cytotoxic |
| --- | --- | --- |
| CCCCCCCC/C=C\CCCCCCCCCCCC(=O)O | inactive |  |
| Nc1ncnc2c1ncn2[C@H]1CC[C@@H](CO)O1 | inactive |  |
| CC1=C(Br)C(=O)C(Br)=C/C1=C(/c1ccccc1S(=O)(=O)O)c1cc(Br)c(O)c(Br)c1C | inactive |  |
| CCOC(=O)OC(C)OC(=O)[C@@H]1N2C(=O)[C@@H](NC(=O)[C@H](N)c3ccccc3)[C@H]2SC1(C)C (stereo not given in full) | inactive |  |
| Cc1cc(=O)c2c(O)c3c(O)cc(=O)c4c3c3c(cc(O)c1c23)C(C)(C)C=4O |  | -19% [at 15.8 µM] |
| CC(C)Nc1cccnc1N1CCN(C(=O)c2cc3cc(NS(C)(=O)=O)ccc3[nH]2)CC1 | inactive |  |
| C=C(C)C(=O)OCCOCCOC(=O)C(=C)C | inactive |  |
| COC(=O)CCS | inactive |  |
| CC(C)C(O)(c1ccc(OC(F)(F)F)cc1)c1cncnc1 (stereo not given) | inactive |  |
| CCCCCCC(C)(C)C(=O)O | inactive |  |
| Oc1cccc(O)c1O | inactive |  |
| O=C1Cc2ccccc2N1c1c(Cl)cccc1Cl | inactive |  |
| Cc1cc2c(OCC(CNC(C)(C)C)OC(=O)c3ccccc3)cccc2[nH]1 (stereo not given) | inactive |  |
| FC(F)(F)c1ccccc1Cl | inactive |  |
| CC(=O)N/N=C/c1ccc([N+](=O)[O-])o1 | inactive |  |
| CCC(=O)C1CC(C(C)C)CC=C1C (stereo not given) | inactive |  |
| CCC(=O)OC | inactive |  |
| O[C@@H]1CO[C@H]2[C@@H]1OC[C@@H]2O | inactive |  |
| CCC1(CO)COCOC1 | inactive |  |
| Cc1cccc(N(C)C(=S)Oc2ccc3c(c2)CCC3)c1 | inactive |  |
